What all share (experiment): Primary qHTS to identify gynecologic anti-cancer compounds using libraries of approved drugs and bioactive compounds (AID 1345084); note: nearly all actives have a fitted effect of over 55% in size
Conditions in all cases: Gynecologic cancer cell panel viability, ATPlite luminescence, 48 h; series mostly up to 57.5 µM
(Quantitative high-throughput screening tests each substance at several concentrations.)

Test [1] deals with SKOV3. In a few lines: (§1)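 Cells, 1,000 per well, were allowed to settle for 16 h at 37 C before compound addition. Five concentrations were tested for 48 h, and viability was read by ATPlite luminescence after 15 min at room temperature.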
Test [2] relates to Tov-21-G. The method in brief:
as §1

For test [3], the system named is Tov112D. The method in brief:
as §1

Molecules are shown by their SMILES. Inconclusive results are not listed. Unmarked numbers belong to inactive results. Activity calls are given as the source filed them. Calls come from the whole dose curve; as a rule, active = well fitted cell-killing curve with a large enough effect; inconclusive = small, poorly fitted or top-dose-only effect, or effect the other way; inactive = flat fitted curve, though single readings scatter.
% is set by controls: 0 for no effect and ±100 for the full control effect; potency is the fitted concentration of half-maximal effect.

As for `C[C@@H]1O[C@@H](O[C@H]2[C@@H](OC(=O)[C@]34CCC(C)(C)CC3C3=CCC5[C@@]6(C)C[C@H](O)[C@H](O[C@@H]7O[C@H](CO)[C@@H](O)[C@H](O)[C@H]7O[C@@H]7OC[C@@H](O)[C@H](O)[C@H]7O)[C@@](C)(C(=O)O)C6CC[C@@]5(C)[C@]3(C)CC4)OC[C@H](O)[C@@H]2O)[C@H](O)[C@H](O)[C@H]1O[C@@H]1OC[C@@H](O)[C@H](O)[C@H]1O` (some centres not stated), the results for the activity change, negative = cytotoxicity in test [1], in test [2] and in test [3] were -18.3% [at 6.55 µM], 0.0725% [at 6.55 µM] and -12.7% [at 6.55 µM], respectively.

For `CC(C)C[C@H](CO)Nc1nc(S[C@@H](C)c2ccccc2)nc2nc(N)sc12`, the Potency entry in test [1], in test [2] and in test [3] was “inactive” in each case.

On to `Cc1nc(C#Cc2ccnc(Cl)c2)c(C)n1-c1ccc(OC(F)(F)F)cc1`, for which the Potency result in test [1], in test [2] and in test [3] was “inactive” in each case.

As for `CN1CCN(C2=Nc3ccccc3Nc3ccc(OS(=O)(=O)C(F)(F)F)cc32)CC1`, the Potency result in test [1], in test [2] and in test [3] was “inactive” each time.

As to `C1=Cc2ccccc2C(=C2CCN(CCCCc3nn[nH]n3)CC2)c2ccccc21`, the Potency result in test [1], in test [2] and in test [3] was “inactive” throughout.

On to `CCC(C(C)O)n1ncn(-c2ccc(N3CCN(c4ccc(OCC5COC(Cn6cncn6)(c6ccc(F)cc6F)C5)cc4)CC3)cc2)c1=O` (configuration not stated), for which the Potency result in test [1], in test [2] and in test [3] was “inactive” each time.

Consider `CC(CCC1(O)OC2CC3C4CC=C5C[C@@H](O[C@@H]6O[C@H](CO)[C@@H](O[C@@H]7O[C@@H](C)[C@H](O)[C@@H](O)[C@H]7O)[C@H](O)[C@H]6O[C@@H]6O[C@@H](C)[C@H](O)[C@@H](O)[C@H]6O)CC[C@]5(C)C4CC[C@]3(C)[C@@]2(O)[C@@H]1C)CO[C@@H]1O[C@H](CO)[C@@H](O)[C@H](O)[C@H]1O` (some centres not stated), for which the results for the activity change, negative = cytotoxicity in test [1], in test [2] and in test [3] were 2.43% [at 11.6 µM], 0.779% [at 11.6 µM] and -0.117% [at 11.6 µM], respectively.

Consider `Cc1noc(-c2ccc(-c3ccc(CC(=O)O)cc3)cc2)c1NC(=O)O[C@H](C)c1ccccc1Cl`, for which the Potency entry in test [1], in test [2] and in test [3] was “inactive” in each case.

As to `COc1c2c(nc3occc13)C(CC=C(C)C)(OC)C(O)CC2` (configuration not stated), the Potency entry in test [1], in test [2] and in test [3] was “inactive” throughout.

For the molecule `COC(=O)CC[C@@H](C)C1CCC2C3CCC4C[C@H](OC(C)=O)CCC4(C)C3C[C@H](O)C21C` (some centres not stated), the Potency result in test [1], in test [2] and in test [3] was “inactive” in each case.

As for `CCNC(=O)c1noc(-c2cc(Cl)c(O)cc2O)c1-c1ccc(OC)cc1`, the Potency was 2820 nM (active) in test [1], 562 nM (active) in test [2] and 501 nM (active) in test [3].

`CC(C)NCCCn1c(Sc2cc3c(cc2I)OCO3)nc2c(N)ncnc21`: the figures for the Potency in test [1], in test [2] and in test [3] were 2000 nM (active), 501 nM (active) and 891 nM (active), respectively.

On to `O=S(=O)(NCc1ccccn1)c1ccc(Br)c2ccccc12`, for which the Potency entry in test [1], in test [2] and in test [3] was “inactive” in each case.

For `CNc1cc2[nH]c(=O)n(-c3ccc(NC(=O)NS(=O)(=O)c4ccc(Cl)s4)cc3)c(=O)c2cc1F`, the Potency entry in test [1], in test [2] and in test [3] was “inactive” each time.

On to `CC(=O)O[C@H]1[C@@]2(O)C[C@H](C)[C@H](OC(=O)c3ccccc3)[C@@H]2[C@@H](OC(=O)CO)[C@]2(OC(C)=O)C[C@H]3C(=O)C(C)(C)C[C@@H]3[C@@]1(C)[C@H]2OC(C)=O`, for which the Potency result in test [1], in test [2] and in test [3] was “inactive” in each case.

With `COc1ccc(N2CCN(C(=O)c3cc4c(s3)-c3ccccc3S(=O)(=O)C4)CC2)cc1`, the Potency entry in test [1], in test [2] and in test [3] was “inactive” each time.

In the case of `CC1(C)SCCN(S(=O)(=O)c2ccc(Oc3ccncc3)cc2)[C@H]1C(=O)NO`, the Potency result in test [1], in test [2] and in test [3] was “inactive” each time.

Regarding `CC1(CO)CC2C(O)C3=C(CC(C)(O)C2C1)C(=O)OC3` (configuration not stated), the Potency result in test [1], in test [2] and in test [3] was “inactive” in each case.

Take `C=C1/C(=C/C=C2\CCC[C@]3(C)[C@@H]([C@@H](C)OCCC(O)(CC)CC)CC[C@@H]23)C[C@@H](O)C[C@@H]1O`: the Potency result in test [1], in test [2] and in test [3] was “inactive” throughout.

With `O=C(NCCO)c1cccc(-c2cc(Nc3ccc(OC(F)(F)F)cc3)ncn2)c1`, the Potency result in test [1], in test [2] and in test [3] was “inactive” in each case.

Take `CCC/C=C\C=C/CCc1cc(O)c([C@@H]2O[C@H](CO)[C@@H](O)[C@H](O)[C@H]2O)c(O)c1C(=O)OC`: the Potency result in test [1], in test [2] and in test [3] was “inactive” each time.

Consider `CC(C)c1cc(-c2ccc(F)c3ccccc23)nc(N)n1`, for which the Potency result in test [1], in test [2] and in test [3] was “inactive” each time.

Turning to `COc1cc(C(=O)NC(=S)Nc2cccc(NC(=O)c3ccccc3)c2)cc(OC)c1OC`, the Potency entry in test [1], in test [2] and in test [3] was “inactive” in each case.

Consider `O=C(c1ccccn1)N(Cc1cccs1)C1(C(=O)NC2CCCCC2)CCCCC1`, for which the Potency entry in test [1], in test [2] and in test [3] was “inactive” throughout.

`COc1cc2c(cc1OCCCN1CCCC1)N=C(N)C21CCC1`: the Potency result in test [1], in test [2] and in test [3] was “inactive” throughout.

For `CCOc1ccc(CCNC(=O)c2cc3sc(Cl)cc3n2C)cc1OCC`, the Potency entry in test [1], in test [2] and in test [3] was “inactive” throughout.

On to `O=C(/C=C/c1ccccc1O)O[C@@H]1O[C@H](CO)[C@@H](O)[C@H](O)[C@H]1O`, for which the Potency entry in test [1], in test [2] and in test [3] was “inactive” throughout.

In the case of `NS(=O)(=O)c1ccc(NC(=O)Nc2ccc(F)cc2)cc1`, the Potency result in test [1], in test [2] and in test [3] was “inactive” each time.

Consider `CN1CCN(c2ccc(-c3cccc(CN4CCOCC4)c3)cc2NC(=O)c2c[nH]c(=O)cc2C(F)(F)F)CC1`, for which the Potency entry in test [1], in test [2] and in test [3] was “inactive” each time.

The record behind these values is PubChem BioAssay (NCATS).
